Results taken from the supplement of paper PMC6411743.
± gives the standard deviation of the averaged measurements. Targets with the largest changes are over-represented here; the source holds about 6,500 in all.

Compound: Nc1ncnc2c1ncn2[C@@H]1O[C@H](COP(=O)(O)OP(=O)(O)OP(=O)(O)O)[C@@H](O)[C@H]1O [adenosine triphosphate]
Experiment: NP40-soluble protein abundance relative to vehicle (solubility fold change) (ratio); higher = more soluble protein in presence of ATP
Procedure, shortened: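 Crude Jurkat lysate, prepared by Dounce homogenisation, was exposed to eight concentrations from 0.1 to 10 mM for 10 min at room temperature and then 3 min at 37 °C. Solubilisation used 0.8% NP40 with benzonase for 60 min at 4 °C, followed by ultracentrifugation and TMT labelling of the supernatant for LC-MS/MS. After vsn normalisation of intensities, each value is the fold change against the detergent-processed vehicle within each replicate, across three independent experiments.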

Sequence of UniProt O15392 (O15392 whole entry): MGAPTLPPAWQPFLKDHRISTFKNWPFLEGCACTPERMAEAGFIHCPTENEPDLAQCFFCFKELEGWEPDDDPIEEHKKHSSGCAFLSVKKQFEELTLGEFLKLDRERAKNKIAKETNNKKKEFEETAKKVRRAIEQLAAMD
Sequence of UniProt Q92664 (Q92664 whole entry, one chain of several): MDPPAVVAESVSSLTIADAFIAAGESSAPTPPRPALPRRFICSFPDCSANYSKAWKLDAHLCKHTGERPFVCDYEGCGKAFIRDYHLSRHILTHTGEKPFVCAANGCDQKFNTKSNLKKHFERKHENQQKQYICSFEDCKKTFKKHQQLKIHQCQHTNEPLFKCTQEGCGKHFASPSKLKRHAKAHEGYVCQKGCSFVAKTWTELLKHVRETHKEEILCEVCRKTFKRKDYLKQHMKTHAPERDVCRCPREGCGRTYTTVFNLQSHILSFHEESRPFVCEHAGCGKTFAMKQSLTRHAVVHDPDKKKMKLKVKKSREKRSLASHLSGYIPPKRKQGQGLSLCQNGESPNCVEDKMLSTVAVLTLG
Sequence of UniProt O43169 (O43169 whole entry, one chain of several): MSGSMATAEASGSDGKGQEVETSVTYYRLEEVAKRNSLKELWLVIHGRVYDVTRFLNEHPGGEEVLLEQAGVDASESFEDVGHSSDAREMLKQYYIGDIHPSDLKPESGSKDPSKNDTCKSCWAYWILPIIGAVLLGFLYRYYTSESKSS
Sequence of UniProt Q9GZN1 (Q9GZN1 whole entry, one chain of several): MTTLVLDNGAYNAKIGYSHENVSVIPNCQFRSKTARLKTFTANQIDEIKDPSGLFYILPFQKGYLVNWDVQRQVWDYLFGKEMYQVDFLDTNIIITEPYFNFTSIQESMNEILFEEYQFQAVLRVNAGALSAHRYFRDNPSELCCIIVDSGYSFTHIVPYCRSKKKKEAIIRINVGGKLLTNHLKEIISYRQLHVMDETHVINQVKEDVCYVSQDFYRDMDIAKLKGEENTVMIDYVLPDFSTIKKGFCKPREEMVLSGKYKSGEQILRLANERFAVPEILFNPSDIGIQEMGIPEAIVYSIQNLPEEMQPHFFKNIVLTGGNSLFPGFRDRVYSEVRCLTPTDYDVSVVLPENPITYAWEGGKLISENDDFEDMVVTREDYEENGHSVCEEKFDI
Sequence of UniProt P25686 (P25686 whole entry, one chain of several): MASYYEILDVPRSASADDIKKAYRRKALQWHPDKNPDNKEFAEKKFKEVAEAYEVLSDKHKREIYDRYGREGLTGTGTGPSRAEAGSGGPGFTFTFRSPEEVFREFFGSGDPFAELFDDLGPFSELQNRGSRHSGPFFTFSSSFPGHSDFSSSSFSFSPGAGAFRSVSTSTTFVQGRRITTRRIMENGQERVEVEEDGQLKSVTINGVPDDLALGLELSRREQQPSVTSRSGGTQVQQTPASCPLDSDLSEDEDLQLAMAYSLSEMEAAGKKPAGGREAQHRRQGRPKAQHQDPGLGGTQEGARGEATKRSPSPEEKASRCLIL
Sequence of UniProt O15533 (O15533 whole entry, one chain of several): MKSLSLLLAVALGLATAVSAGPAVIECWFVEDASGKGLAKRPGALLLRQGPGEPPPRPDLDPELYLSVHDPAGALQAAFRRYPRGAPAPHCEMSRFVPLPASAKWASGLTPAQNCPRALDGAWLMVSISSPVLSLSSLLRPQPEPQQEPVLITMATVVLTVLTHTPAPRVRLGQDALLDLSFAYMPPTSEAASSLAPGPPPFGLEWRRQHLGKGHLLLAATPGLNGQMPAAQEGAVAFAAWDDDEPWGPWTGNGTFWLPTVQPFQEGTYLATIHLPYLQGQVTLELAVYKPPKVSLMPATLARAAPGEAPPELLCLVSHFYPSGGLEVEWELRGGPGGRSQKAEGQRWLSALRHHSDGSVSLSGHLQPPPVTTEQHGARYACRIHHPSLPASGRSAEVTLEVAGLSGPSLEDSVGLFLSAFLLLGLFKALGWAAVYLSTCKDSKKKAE
Sequence of UniProt O43513 (O43513 whole entry): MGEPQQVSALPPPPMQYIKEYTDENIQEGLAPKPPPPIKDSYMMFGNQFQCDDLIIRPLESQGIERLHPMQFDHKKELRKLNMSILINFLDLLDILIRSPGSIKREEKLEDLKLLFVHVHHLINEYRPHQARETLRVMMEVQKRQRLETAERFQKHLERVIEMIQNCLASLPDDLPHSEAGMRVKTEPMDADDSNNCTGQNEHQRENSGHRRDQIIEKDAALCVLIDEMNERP
Sequence of UniProt Q9Y592 (Q9Y592 whole entry, one chain of several): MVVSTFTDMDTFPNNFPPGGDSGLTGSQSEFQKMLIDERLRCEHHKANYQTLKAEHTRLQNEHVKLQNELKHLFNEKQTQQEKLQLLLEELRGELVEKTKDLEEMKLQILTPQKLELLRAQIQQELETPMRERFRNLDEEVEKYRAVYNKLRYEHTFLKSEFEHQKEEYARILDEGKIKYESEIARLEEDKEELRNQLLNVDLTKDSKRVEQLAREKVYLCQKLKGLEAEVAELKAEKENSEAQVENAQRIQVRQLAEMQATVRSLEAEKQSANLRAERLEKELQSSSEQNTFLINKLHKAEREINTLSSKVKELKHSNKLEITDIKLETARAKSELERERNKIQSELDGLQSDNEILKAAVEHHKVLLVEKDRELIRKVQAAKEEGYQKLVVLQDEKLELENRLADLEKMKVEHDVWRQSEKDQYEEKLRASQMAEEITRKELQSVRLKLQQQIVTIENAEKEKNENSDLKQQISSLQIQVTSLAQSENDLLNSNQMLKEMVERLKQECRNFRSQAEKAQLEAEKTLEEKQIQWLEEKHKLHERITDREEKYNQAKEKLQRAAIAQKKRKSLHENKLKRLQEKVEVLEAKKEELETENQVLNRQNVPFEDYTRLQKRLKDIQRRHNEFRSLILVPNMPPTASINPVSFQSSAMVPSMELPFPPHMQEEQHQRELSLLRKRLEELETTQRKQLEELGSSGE
Sequence of UniProt Q6P1N9 (Q6P1N9 whole entry, one chain of several): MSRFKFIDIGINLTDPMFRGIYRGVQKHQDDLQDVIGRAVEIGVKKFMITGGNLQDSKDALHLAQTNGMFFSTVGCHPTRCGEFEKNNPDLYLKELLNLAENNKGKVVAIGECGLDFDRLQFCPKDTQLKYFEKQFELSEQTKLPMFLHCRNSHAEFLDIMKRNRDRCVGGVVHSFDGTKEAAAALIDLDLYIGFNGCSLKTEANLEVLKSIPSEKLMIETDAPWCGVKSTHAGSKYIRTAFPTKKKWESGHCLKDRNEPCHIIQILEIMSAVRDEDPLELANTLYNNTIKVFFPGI
Sequence of UniProt P29692 (P29692 whole entry, one chain of several): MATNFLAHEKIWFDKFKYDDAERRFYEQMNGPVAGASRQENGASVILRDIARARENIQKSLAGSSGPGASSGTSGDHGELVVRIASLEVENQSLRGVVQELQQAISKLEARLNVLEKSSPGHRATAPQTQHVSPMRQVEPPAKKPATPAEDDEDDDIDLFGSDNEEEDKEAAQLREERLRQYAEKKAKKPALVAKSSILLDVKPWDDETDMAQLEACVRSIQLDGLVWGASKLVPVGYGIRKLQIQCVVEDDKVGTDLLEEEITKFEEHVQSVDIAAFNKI
Sequence of UniProt O00750 (O00750 whole entry, one chain of several): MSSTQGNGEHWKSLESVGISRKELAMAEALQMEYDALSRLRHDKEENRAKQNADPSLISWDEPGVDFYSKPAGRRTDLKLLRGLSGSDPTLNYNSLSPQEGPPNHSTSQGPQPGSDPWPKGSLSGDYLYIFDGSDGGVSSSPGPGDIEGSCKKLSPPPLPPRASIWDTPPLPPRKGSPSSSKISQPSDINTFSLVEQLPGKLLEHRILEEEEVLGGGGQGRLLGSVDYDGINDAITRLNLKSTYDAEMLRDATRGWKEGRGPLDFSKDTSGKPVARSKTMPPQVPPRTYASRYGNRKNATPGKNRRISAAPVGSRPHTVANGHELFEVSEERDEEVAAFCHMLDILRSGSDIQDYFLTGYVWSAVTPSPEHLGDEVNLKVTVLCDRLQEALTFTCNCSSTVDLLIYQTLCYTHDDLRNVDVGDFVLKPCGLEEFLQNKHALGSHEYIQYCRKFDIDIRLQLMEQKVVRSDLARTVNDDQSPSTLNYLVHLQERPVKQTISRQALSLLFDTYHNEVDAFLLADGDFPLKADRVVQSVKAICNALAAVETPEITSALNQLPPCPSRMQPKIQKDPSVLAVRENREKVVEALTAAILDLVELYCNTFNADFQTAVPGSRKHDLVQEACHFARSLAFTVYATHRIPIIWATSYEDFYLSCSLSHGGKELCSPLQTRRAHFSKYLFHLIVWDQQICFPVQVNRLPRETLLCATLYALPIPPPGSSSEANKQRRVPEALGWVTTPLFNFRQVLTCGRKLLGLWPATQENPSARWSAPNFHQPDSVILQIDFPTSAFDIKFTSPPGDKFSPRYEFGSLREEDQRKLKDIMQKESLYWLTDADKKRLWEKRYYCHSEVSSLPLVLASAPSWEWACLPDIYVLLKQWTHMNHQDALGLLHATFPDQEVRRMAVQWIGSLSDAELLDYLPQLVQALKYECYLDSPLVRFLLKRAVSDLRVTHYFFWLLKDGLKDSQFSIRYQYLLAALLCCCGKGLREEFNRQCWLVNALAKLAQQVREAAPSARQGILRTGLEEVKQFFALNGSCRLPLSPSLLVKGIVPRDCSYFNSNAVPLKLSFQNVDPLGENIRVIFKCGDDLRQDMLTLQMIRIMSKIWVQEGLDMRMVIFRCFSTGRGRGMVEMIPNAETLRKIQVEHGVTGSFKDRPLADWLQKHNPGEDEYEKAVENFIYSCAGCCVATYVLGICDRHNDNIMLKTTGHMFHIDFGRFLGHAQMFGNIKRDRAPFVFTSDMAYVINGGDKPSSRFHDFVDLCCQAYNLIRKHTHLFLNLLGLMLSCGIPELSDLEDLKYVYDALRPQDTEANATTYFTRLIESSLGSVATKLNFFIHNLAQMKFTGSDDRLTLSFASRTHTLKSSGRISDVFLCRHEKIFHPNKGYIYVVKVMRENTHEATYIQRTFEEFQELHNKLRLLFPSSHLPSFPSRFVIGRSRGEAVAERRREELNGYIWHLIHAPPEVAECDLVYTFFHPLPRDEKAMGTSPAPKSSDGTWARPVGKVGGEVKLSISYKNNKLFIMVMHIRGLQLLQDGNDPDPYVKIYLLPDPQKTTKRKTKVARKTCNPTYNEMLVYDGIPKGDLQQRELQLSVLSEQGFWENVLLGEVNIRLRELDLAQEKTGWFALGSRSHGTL

Target	NP40-soluble protein abundance (concentration: 1mM)	NP40-soluble protein abundance (concentration: 2mM)	NP40-soluble protein abundance (concentration: 4mM)	NP40-soluble protein abundance (concentration: 6mM)	NP40-soluble protein abundance (concentration: 8mM)	NP40-soluble protein abundance (concentration: 10mM)
F6S7C4|Q8NEM7|Q8NEM7-2|Q8NEM7-3|R4GND2 (UniProt Q8NEM7)	1.09 ± 0.12	1.15 ± 0.1	1.14 ± 0.093	1.12 ± 0.13	1.16 ± 0.093	1.2 ± 0.11
M0QZM1|M0R019|P52272|P52272-2 (UniProt P52272)	0.988 ± 0.037	0.999 ± 0.016	1.01 ± 0.032	1.07 ± 0.014	1.04 ± 0.019	1.06 ± 0.024
A0A087X176|Q6ZRP7 (UniProt Q6ZRP7)	0.958 ± 0.057	0.983 ± 0.011	0.961 ± 0.028	0.99 ± 0.029	0.953 ± 0.026	0.96 ± 0.037
F8W057|Q9GZN1|Q9GZN1-2 (UniProt Q9GZN1)	1.07 ± 0.034	1.11 ± 0.034	1.1 ± 0.065	1.03 ± 0.089	1.2 ± 0.028	1.17 ± 0.089
UniProt O14776|O14776-2	0.972 ± 0.011	0.9735 ± 0.0036	0.959 ± 0.024	1.03 ± 0.021	1.01 ± 0.024	1.02 ± 0.013
HMGN4 (UniProt O00479)	0.97 ± 0.35	1.27 ± 0.44	1.22 ± 0.47	1.67 ± 0.86	1.63 ± 0.72	2.97 ± 2.3
E7EUT5|P04406 (UniProt P04406)	1.01 ± 0.012	0.959 ± 0.074	0.9969 ± 0.0069	0.939 ± 0.043	0.954 ± 0.024	0.944 ± 0.059
E9PB61|Q86V81 (UniProt Q86V81)	1.04 ± 0.094	1.09 ± 0.07	1.22 ± 0.13	1.44 ± 0.15	1.53 ± 0.13	1.66 ± 0.24
E9PEN0|Q8WYH8|Q8WYH8-2 (UniProt Q8WYH8)	1.15 ± 0.2	1.3 ± 0.29	1.36 ± 0.18	1.5 ± 0.16	1.85 ± 0.6	1.86 ± 0.39
A8MT02|P14678|P14678-2|P14678-3 (UniProt P14678)	1.22 ± 0.14	1.34 ± 0.089	1.47 ± 0.05	1.7 ± 0.26	1.7 ± 0.22	1.63 ± 0.13
E9PRY8|P29692|P29692-2|P29692-3|P29692-4 (UniProt P29692)	0.959 ± 0.054	0.931 ± 0.034	0.894 ± 0.03	0.912 ± 0.091	0.88 ± 0.042	0.865 ± 0.015
J3KNW7|Q9Y592|Q9Y592-2 (UniProt Q9Y592)	1.06 ± 0.072	0.9299 ± 0.0068	1.02 ± 0.032	1.04 ± 0.028	1.07 ± 0.062	0.993 ± 0.077
A0A0X1KG71 (UniProt Q8WX92)	0.9808 ± 0.0083	0.989 ± 0.012	0.9482 ± 0.0081	0.959 ± 0.033	0.959 ± 0.022	0.956 ± 0.023
H7C5U8|Q9P0M9 (UniProt Q9P0M9)	1.12 ± 0.16	0.995 ± 0.22	0.923 ± 0.19	0.944 ± 0.29	0.902 ± 0.19	0.894 ± 0.24
A0A0B4J2C3|P13693|Q5W0H4 (UniProt P13693)	0.95 ± 0.025	0.942 ± 0.021	0.915 ± 0.025	0.923 ± 0.05	0.919 ± 0.035	0.909 ± 0.048
G8JLQ3|P78537|P78537-2 (UniProt P78537)	0.965 ± 0.12	0.88 ± 0.076	0.834 ± 0.1	0.861 ± 0.12	0.816 ± 0.032	0.702 ± 0.15
A0A0A0MSV9|A0A0G2JH37|A0A0G2JKZ1|A2AB90|O15533|O15533-2|O15533-3 (UniProt O15533)	1.04 ± 0.066	1.02 ± 0.067	0.986 ± 0.028	0.968 ± 0.047	0.99 ± 0.085	0.984 ± 0.088
A0A0C4DGS0|P56556 (UniProt P56556)	0.969 ± 0.066	0.922 ± 0.055	0.901 ± 0.046	0.875 ± 0.066	0.926 ± 0.053	0.909 ± 0.031
I3L448|Q5TC12 (UniProt Q5TC12)	0.982 ± 0.049	0.985 ± 0.028	0.983 ± 0.046	0.998 ± 0.04	0.96 ± 0.04	0.952 ± 0.022
J3QTA6|Q9BRQ6 (UniProt Q9BRQ6)	0.958 ± 0.12	0.921 ± 0.073	0.897 ± 0.087	0.925 ± 0.13	0.918 ± 0.093	0.874 ± 0.067
B4DHE8|Q96DH6 (UniProt Q96DH6)	1.02 ± 0.045	1.02 ± 0.058	0.994 ± 0.065	0.993 ± 0.08	0.983 ± 0.071	0.972 ± 0.079
E5RG17|Q6P1N9 (UniProt Q6P1N9)	0.989 ± 0.02	0.974 ± 0.013	0.965 ± 0.02	0.963 ± 0.052	0.937 ± 0.019	0.968 ± 0.019
UniProt O00567	1.04 ± 0.038	1.1 ± 0.033	1.24 ± 0.02	1.38 ± 0.06	1.68 ± 0.064	2.11 ± 0.2
NDUFA2 (UniProt O43678)	0.882 ± 0.1	0.874 ± 0.16	0.924 ± 0.1	0.985 ± 0.21	0.876 ± 0.081	0.835 ± 0.13
E9PJA7|Q9NYF8|Q9NYF8-2|Q9NYF8-3 (UniProt Q9NYF8)	1.31 ± 0.092	1.41 ± 0.056	1.54 ± 0.086	1.7 ± 0.11	1.65 ± 0.07	1.7 ± 0.06
J9JID7|Q03252 (UniProt Q03252)	1 ± 0.066	0.943 ± 0.063	1.01 ± 0.065	1.06 ± 0.037	1.03 ± 0.047	1.09 ± 0.059
UniProt O14662-2|O14662-4|O14662-5	0.98 ± 0.066	0.94 ± 0.042	0.993 ± 0.044	0.974 ± 0.037	0.983 ± 0.034	0.921 ± 0.068
A0A0G2JPT5|O75943|O75943-2 (UniProt O75943)	1.49 ± 0.28	1.59 ± 0.3	1.62 ± 0.32	1.7 ± 0.33	1.69 ± 0.28	1.65 ± 0.33

Target	NP40-soluble protein abundance (concentration: 1mM)	NP40-soluble protein abundance (concentration: 2mM)	NP40-soluble protein abundance (concentration: 4mM)	NP40-soluble protein abundance (concentration: 6mM)	NP40-soluble protein abundance (concentration: 8mM)	NP40-soluble protein abundance (concentration: 10mM)
B1AJY7|O75832 (UniProt O75832)	1 ± 0.082	0.973 ± 0.031	0.955 ± 0.065	0.977 ± 0.076	0.947 ± 0.056	0.863 ± 0.043
E9PL53|J3KND1 (UniProt Q96ER3)	0.966 ± 0.034	0.9715 ± 0.0057	0.951 ± 0.013	0.997 ± 0.019	0.9485 ± 0.0047	0.925 ± 0.011
UniProt O15392|O15392-2	0.961 ± 0.1	2.09 ± 1.6	1.13 ± 0.09	1.23 ± 0.031	1.26 ± 0.092	1.31 ± 0.16
F5GWN5|O00750 (UniProt O00750)	0.994 ± 0.022	1.03 ± 0.025	1.05 ± 0.013	1.02 ± 0.039	1.03 ± 0.028	1.03 ± 0.051
MED7 (UniProt O43513)	1.23 ± 0.3	1.17 ± 0.091	1.09 ± 0.056	1.2 ± 0.37	1.23 ± 0.26	1.28 ± 0.34
H3BTR4|Q96BT3 (UniProt Q96BT3)	1.32 ± 0.023	1.41 ± 0.13	1.52 ± 0.21	1.72 ± 0.23	1.68 ± 0.17	1.87 ± 0.17
A0A0C4DGB9|Q9H2U2 (UniProt Q9H2U2)	0.971 ± 0.022	0.97 ± 0.029	0.953 ± 0.03	0.93 ± 0.051	0.952 ± 0.038	0.919 ± 0.037
F5H527|Q76I76 (UniProt Q76I76)	0.984 ± 0.012	1 ± 0.016	0.993 ± 0.03	0.997 ± 0.013	0.978 ± 0.037	0.995 ± 0.062
E9PDF6|O43795 (UniProt O43795)	2.78 ± 0.047	2.71 ± 0.065	2.65 ± 0.15	2.65 ± 0.21	2.82 ± 0.17	2.67 ± 0.12
UniProt O00560|O00560-2	0.95 ± 0.073	0.946 ± 0.041	0.937 ± 0.04	0.896 ± 0.077	0.9459 ± 0.0062	0.957 ± 0.031
H7C3Q6|Q8WV92|B8ZZL5 (UniProt Q8WV92)	1.85 ± 0.55	1.9 ± 0.66	1.92 ± 0.67	1.9 ± 0.76	1.97 ± 0.67	1.94 ± 0.67
B7ZBK4|Q92664 (UniProt Q92664)	1.02 ± 0.021	1.03 ± 0.035	1 ± 0.042	0.9904 ± 0.0034	0.989 ± 0.026	0.976 ± 0.053
UniProt O43865	0.982 ± 0.1	0.965 ± 0.063	0.963 ± 0.076	0.973 ± 0.1	0.96 ± 0.081	0.969 ± 0.043
C9JRD2|C9JXB9|P25686|P25686-2 (UniProt P25686)	0.969 ± 0.038	0.956 ± 0.019	0.956 ± 0.022	0.971 ± 0.06	0.973 ± 0.016	0.977 ± 0.025
H3BUX2|J3KNF8|O43169 (UniProt O43169)	0.964 ± 0.19	0.854 ± 0.08	0.877 ± 0.06	0.865 ± 0.077	0.815 ± 0.059	0.781 ± 0.084
H7C5F5|Q9H2U1|Q9H2U1-2 (UniProt Q9H2U1)	0.963 ± 0.068	0.979 ± 0.08	0.987 ± 0.073	1.01 ± 0.1	1.03 ± 0.088	1.02 ± 0.1
UniProt O15379|O15379-2	1 ± 0.019	0.9928 ± 0.0062	0.985 ± 0.04	0.994 ± 0.053	1.04 ± 0.044	1.03 ± 0.065
CPNE3 (UniProt O75131)	0.969 ± 0.067	0.983 ± 0.052	0.954 ± 0.054	0.903 ± 0.1	0.951 ± 0.024	0.96 ± 0.024
J3KTD6|Q96GD4|Q96GD4-5 (UniProt Q96GD4)	1.37 ± 0.16	1.47 ± 0.18	1.6 ± 0.16	1.58 ± 0.25	1.71 ± 0.032	1.76 ± 0.072
E7EX59|E9PDR0|P05166|P05166-2|E7EUY3 (UniProt P05166)	0.992 ± 0.049	0.971 ± 0.02	0.968 ± 0.012	0.973 ± 0.046	0.998 ± 0.033	0.979 ± 0.03
I3L0L6|Q9H6Y7 (UniProt Q9H6Y7)	0.901 ± 0.033	0.93 ± 0.016	0.896 ± 0.051	0.962 ± 0.064	0.921 ± 0.066	0.864 ± 0.065
SPTLC1 (UniProt O15269)	0.993 ± 0.026	0.998 ± 0.032	0.997 ± 0.027	0.93 ± 0.096	0.998 ± 0.024	1 ± 0.049
A0A0A0MSK4|Q86YR5|Q86YR5-4 (UniProt Q86YR5)	0.972 ± 0.037	0.99 ± 0.074	0.9991 ± 0.0089	1.018 ± 0.0076	0.96 ± 0.021	0.981 ± 0.05
SETD1A (UniProt O15047)	0.962 ± 0.038	0.97 ± 0.018	0.979 ± 0.022	0.997 ± 0.044	0.969 ± 0.049	0.997 ± 0.046
A2ABJ5|O75955|A0A140T9R1 (UniProt O75955)	1.03 ± 0.047	0.948 ± 0.029	0.926 ± 0.012	0.925 ± 0.11	0.931 ± 0.071	0.916 ± 0.052
H0Y6E7|H3BT71|P38159|P38159-2 (UniProt P38159)	1.13 ± 0.068	1.22 ± 0.042	1.34 ± 0.046	1.56 ± 0.087	1.62 ± 0.026	1.79 ± 0.064
B4DZG1|Q9Y483-3|Q9Y483 (UniProt Q9Y483)	1.19 ± 0.023	1.25 ± 0.027	1.36 ± 0.057	1.41 ± 0.082	1.5 ± 0.032	1.56 ± 0.049
